# Records with an inconclusive call do not appear. Entries that show only a call come without a potency. Values without a mark were called inactive. The source made the active and inactive calls. Calls come from the whole dose curve; as a rule, active = well fitted curve in the direction sought with a large enough effect in the repeat runs; inconclusive = weak or mixed curves; inactive = no such curve, though single readings can be large; an effect the other way counts as inactive or inconclusive.
# Assays:
# [1] = Caspase-3/7 induction in HepG2 cells by small molecules, qHTS cell viability counter screen (AID 1346981); note: nearly all actives have a fitted effect of over 30% in size; note: potency is the fitted concentration of half-maximal effect; for activity change, negative = cytotoxicity: series mostly up to about 92 µM
# Procedure, shortened: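 Cell viability is measured as a cytotoxicity counter screen alongside the Caspase-Glo 3/7 readout in identical wells. Wild-type HepG2 cells are treated with test compounds for 16 hr at 37 C before CellTiter-Fluor addition and a 1-hr incubation.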
# [2] = biological target: Nuclear receptor subfamily 1 group I member 2 (Homo sapiens) (UniProt O75469); assay: Human pregnane X receptor (PXR) small molecule agonists, qHTS assay (AID 1346982); note: nearly all actives have a fitted effect of over 35% in size; note: potency is the fitted concentration of half-maximal effect
# Nuclear receptor subfamily 1 group I member 2 (Homo sapiens), sequence (O75469 whole entry, looked up): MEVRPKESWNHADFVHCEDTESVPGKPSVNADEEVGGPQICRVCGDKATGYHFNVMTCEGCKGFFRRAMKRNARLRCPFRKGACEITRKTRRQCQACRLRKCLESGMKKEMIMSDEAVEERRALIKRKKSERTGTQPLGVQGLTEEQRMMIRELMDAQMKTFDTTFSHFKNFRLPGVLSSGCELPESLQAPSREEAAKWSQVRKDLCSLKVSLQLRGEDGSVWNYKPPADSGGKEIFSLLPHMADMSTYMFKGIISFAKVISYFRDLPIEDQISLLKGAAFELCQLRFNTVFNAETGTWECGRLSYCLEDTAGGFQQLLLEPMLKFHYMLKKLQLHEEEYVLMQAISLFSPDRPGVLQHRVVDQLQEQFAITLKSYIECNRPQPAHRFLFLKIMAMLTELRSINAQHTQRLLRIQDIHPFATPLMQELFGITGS
# Procedure, shortened: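 Cells: HepG2 stably carrying PXR-Luc. Medium held 5% charcoal-stripped FBS. Compounds in DMSO added after 5 hr plating, incubated 24 hr, then luminescence quantified with ONE-Glo.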
# [3] = biological target: Nuclear receptor subfamily 1 group I member 2 (Rattus norvegicus) (UniProt Q9R1A7); assay: Rat pregnane X receptor (rPXR) activation by small molecules, qHTS assay (AID 1346983); conditions: rPXR luciferase reporter cells, One-Glo luminescence, 24 h; max activation: stronger effect = higher value; note: nearly all actives have a fitted effect of over 20% in size
# Nuclear receptor subfamily 1 group I member 2 (Rattus norvegicus), sequence (Q9R1A7 whole entry, looked up): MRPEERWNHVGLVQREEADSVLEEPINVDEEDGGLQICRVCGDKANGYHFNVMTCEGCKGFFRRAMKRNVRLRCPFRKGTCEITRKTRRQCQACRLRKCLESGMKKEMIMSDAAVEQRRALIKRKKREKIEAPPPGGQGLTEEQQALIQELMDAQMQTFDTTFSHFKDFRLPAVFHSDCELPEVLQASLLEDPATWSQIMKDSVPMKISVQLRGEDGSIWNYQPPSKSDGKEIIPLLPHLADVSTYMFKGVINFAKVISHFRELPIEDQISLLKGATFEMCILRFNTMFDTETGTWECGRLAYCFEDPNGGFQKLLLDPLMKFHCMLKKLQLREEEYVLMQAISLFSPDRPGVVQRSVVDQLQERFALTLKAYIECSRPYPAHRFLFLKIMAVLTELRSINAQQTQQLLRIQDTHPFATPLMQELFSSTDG
# Procedure, shortened: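 Cell-based rPXR luciferase reporter assay, 2,000 cells per well, rested 5hr at 37 C before compound addition in DMSO, then 24 hr at 37 C. One-Glo reagent was added and luminescence read after 30 min at room temperature.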
# [4] = biological target: Nuclear receptor subfamily 1 group I member 2 (Homo sapiens) (UniProt O75469); assay: CYP3A4 induction through human pregnane X receptor (PXR) by small molecules, qHTS assay (AID 1346984); note: nearly all actives have a fitted effect of over 40% in size
# Procedure, shortened: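 Quantitative HTS in DPX-2 cells, i.e. HepG2 transfected with PXR response element and CYP3A4-promoter luciferase. Compounds in DMSO incubated 24hr at 37C; then P450-Glo CYP3A4 substrate, 3uM final, 3hr; One-Glo luminescence.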
# [5] = biological target: Nuclear receptor subfamily 1 group I member 2 (Homo sapiens) (UniProt O75469); assay: Human pregnane X receptor (PXR) activation by small molecules, qHTS assay (AID 1346985); note: nearly all actives have a fitted effect of over 40% in size
# Procedure, shortened: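 DPX-2 cells (HepG2 co-transfected with a PXR response element and a CYP3A4-promoter luciferase construct) were seeded at 2,000 per well, rested 5 hr at 37C, then exposed to DMSO-dissolved compounds for 24 hr. Activation was read as luciferase luminescence.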
# [6] = biological target: Cytochrome P450 2D6 (Homo sapiens) (UniProt P10635); assay: Cytochrome P450 Family 2 Subfamily D Member 6 (CYP2D6) small molecule antagonists: luciferase reporter qHTS assay (AID 1671196); note: nearly all actives have a fitted effect of over 50% in size; note: potency is the fitted concentration of half-maximal effect; for activity change, negative = inhibition: series mostly up to about 120 µM
# Cytochrome P450 2D6 (Homo sapiens), sequence (P10635 whole entry, looked up): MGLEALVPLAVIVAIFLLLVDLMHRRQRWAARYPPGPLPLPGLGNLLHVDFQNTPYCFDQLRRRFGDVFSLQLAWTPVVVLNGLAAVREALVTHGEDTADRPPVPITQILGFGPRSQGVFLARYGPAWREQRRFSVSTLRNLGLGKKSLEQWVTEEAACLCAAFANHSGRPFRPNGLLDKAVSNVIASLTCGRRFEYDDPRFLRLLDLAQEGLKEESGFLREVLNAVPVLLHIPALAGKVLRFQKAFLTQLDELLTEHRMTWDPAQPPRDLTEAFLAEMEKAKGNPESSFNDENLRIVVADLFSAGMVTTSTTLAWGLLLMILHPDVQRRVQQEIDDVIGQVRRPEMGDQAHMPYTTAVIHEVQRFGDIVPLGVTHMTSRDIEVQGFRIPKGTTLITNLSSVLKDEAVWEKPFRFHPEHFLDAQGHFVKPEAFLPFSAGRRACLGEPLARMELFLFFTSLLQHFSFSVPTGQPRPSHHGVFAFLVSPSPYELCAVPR
# Procedure, shortened: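 Enzyme and proluciferin substrate were first combined with test chemical for 10 min at room temperature. Adding NADPH regeneration solution started a 1 h reaction, stopped with luciferin detection reagent and read by luminescence 20 min later.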
# [7] = biological target: Cytochrome P450 2C19 (Homo sapiens) (UniProt P33261); assay: Cytochrome P450 Family 2 Subfamily C Member 19 (CYP2C19) small molecule antagonists: luciferase reporter qHTS assay (AID 1671197); note: nearly all actives have a fitted effect of over 65% in size; note: potency is the fitted concentration of half-maximal effect; for activity change, negative = inhibition: series mostly up to about 120 µM
# Cytochrome P450 2C19 (Homo sapiens), sequence (P33261 whole entry, looked up): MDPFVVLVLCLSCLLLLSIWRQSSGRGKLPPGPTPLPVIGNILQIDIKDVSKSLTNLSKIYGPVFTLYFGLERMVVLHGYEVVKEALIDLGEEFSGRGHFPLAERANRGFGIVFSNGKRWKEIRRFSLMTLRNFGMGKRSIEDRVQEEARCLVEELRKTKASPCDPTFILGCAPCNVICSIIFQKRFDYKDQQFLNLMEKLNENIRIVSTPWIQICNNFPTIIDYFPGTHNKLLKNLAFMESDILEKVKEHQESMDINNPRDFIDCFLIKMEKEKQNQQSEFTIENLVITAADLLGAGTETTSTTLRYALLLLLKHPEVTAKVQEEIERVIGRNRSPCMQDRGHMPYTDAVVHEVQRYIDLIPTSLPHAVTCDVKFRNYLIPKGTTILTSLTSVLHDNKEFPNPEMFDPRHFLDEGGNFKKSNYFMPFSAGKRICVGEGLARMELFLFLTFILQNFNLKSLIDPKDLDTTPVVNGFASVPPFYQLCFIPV
# Procedure, shortened: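 Relative luminescence units recorded 20 min after the detection reagent stopped a 1 h, 37C CYP2C19 reaction on proluciferin substrate, which was started by NADPH regeneration following 10 min room-temperature compound preincubation; ketoconazole positive control.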
# [8] = biological target: Cytochrome P450 1A2 (Homo sapiens) (UniProt P05177); assay: Cytochrome P450 Family 1 Subfamily A Member 2 (CYP1A2) small molecule antagonists: luciferase reporter qHTS assay (AID 1671199); note: nearly all actives have a fitted effect of over 50% in size; note: potency is the fitted concentration of half-maximal effect; for activity change, negative = inhibition: series mostly up to about 120 µM
# Cytochrome P450 1A2 (Homo sapiens), sequence (P05177 whole entry, looked up): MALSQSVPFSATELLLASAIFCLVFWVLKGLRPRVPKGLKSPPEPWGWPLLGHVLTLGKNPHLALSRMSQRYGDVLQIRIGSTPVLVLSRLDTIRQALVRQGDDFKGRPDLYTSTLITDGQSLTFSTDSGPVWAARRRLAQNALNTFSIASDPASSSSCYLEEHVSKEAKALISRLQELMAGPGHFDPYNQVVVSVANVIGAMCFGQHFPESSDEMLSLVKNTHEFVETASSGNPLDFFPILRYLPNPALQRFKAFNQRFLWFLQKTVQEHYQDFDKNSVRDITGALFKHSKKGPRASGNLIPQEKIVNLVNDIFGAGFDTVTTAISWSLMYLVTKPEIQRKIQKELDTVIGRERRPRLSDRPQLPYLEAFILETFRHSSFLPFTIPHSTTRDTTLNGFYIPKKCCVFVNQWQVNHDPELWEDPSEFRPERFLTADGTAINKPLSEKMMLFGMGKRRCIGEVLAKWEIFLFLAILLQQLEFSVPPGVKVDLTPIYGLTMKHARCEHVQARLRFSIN
# Procedure, shortened: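 Compounds were incubated with CYP1A2 and a luminogenic proluciferin substrate for 10 min at room temperature before the reaction was started with NADPH regeneration solution. After 1 h, detection reagent was added and light output, proportional to CYP activity, was recorded.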
# [9] = biological target: Cytochrome P450 2C9 (Homo sapiens) (UniProt P11712); assay: Cytochrome P450 Family 2 Subfamily C Member 9 (CYP2C9) small molecule antagonists: luciferase reporter qHTS assay (AID 1671198); note: nearly all actives have a fitted effect of over 50% in size; note: potency is the fitted concentration of half-maximal effect; for activity change, negative = inhibition: series mostly up to about 120 µM
# Cytochrome P450 2C9 (Homo sapiens), sequence (P11712 whole entry, looked up): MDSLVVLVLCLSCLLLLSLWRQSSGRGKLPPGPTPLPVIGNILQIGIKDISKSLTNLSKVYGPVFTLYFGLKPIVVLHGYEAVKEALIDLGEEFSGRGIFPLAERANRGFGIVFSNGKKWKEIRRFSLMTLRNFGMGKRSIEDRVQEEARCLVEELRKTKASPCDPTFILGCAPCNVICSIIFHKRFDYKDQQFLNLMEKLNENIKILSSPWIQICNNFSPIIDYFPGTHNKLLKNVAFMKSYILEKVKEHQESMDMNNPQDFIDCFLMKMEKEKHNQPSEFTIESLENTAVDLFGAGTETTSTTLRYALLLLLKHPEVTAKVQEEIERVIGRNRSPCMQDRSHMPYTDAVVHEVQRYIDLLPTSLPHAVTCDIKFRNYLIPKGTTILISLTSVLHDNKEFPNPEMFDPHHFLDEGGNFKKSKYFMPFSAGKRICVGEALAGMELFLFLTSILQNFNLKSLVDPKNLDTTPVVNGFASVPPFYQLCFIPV
# Procedure, shortened: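 CYP2C9 activity was measured with a P450-Glo proluciferin substrate. Enzyme–substrate mix was held with compound for 10 min at room temperature, then NADPH regeneration solution was added for 1 h at 37C. Luciferin product was read as luminescence.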
# [10] = biological target: Voltage-gated inwardly rectifying potassium channel KCNH2 (Homo sapiens) (UniProt Q12809); assay: Human Ether-a-go-go-Related Gene (hERG) channel small molecule antagonists: fluorescence cell-based qHTS assay (AID 1671200); note: nearly all actives have a fitted effect of over 50% in size; note: potency is the fitted concentration of half-maximal effect;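 for activity change, negative = inhibition: hERG-expressing U2OS cells given a thallium stimulus after FluxOR II dye loading; series mostly up to about 77 µM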
# Voltage-gated inwardly rectifying potassium channel KCNH2 (Homo sapiens), sequence (Q12809 whole entry, looked up): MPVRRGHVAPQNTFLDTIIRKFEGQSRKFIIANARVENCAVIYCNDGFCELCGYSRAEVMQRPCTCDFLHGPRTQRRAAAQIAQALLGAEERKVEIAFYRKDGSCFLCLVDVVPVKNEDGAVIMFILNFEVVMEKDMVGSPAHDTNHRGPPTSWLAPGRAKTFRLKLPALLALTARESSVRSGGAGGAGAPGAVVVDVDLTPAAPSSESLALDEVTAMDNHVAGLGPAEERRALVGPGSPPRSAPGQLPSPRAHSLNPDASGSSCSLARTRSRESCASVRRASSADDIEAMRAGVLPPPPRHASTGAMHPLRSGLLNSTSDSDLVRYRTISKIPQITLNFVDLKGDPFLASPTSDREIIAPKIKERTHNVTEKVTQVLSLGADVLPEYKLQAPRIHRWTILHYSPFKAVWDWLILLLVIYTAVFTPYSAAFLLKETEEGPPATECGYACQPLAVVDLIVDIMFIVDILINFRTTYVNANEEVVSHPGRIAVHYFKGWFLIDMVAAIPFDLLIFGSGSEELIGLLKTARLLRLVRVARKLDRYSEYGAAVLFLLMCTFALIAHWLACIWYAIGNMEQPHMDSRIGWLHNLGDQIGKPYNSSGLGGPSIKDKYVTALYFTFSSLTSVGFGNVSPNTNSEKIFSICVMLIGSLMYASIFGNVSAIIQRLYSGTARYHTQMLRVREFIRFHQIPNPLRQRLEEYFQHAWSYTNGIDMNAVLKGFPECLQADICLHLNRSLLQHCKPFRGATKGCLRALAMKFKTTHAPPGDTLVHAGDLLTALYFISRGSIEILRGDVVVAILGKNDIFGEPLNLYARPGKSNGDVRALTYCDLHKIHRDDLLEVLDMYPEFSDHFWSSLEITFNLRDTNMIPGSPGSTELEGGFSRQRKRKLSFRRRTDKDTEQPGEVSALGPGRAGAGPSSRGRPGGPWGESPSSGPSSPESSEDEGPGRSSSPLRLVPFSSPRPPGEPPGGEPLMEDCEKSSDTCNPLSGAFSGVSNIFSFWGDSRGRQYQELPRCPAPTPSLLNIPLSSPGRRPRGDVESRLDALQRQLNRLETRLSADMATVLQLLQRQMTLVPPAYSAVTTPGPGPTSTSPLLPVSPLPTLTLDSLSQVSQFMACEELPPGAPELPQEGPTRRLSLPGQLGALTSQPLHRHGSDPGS
# Procedure, shortened: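 Channel function was assessed by thallium flux. Cells seeded the previous day and kept at 37 C took up FluxOR II dye over 1 h in the dark at room temperature, then sat another 10 min before stimulation.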
structure (smiles),measurement,setting,value
COc1cc(/C=C/C(=O)CC(=O)/C=C/c2ccc(O)c(OC)c2)ccc1O,Potency,[1],30.8 µM (active)
same,Potency,[2],24.5 µM (active)
same,max activation,[3],8.99%
same,Potency,[4],inactive
same,Potency,[5],inactive
same,Potency,[6],35.8 µM (active)
same,Potency,[7],10.1 µM (active)
same,Potency,[8],31.9 µM (active)
CCOC(=O)[C@H](C)O,Potency,[1],inactive
same,Potency,[2],inactive
same,Potency,[6],inactive
same,Potency,[7],inactive
same,Potency,[9],inactive
same,Potency,[8],inactive
same,Potency,[10],inactive
CCCCC/C=C\C=C\C(=O)OCC,Potency,[1],inactive
same,Potency,[2],63.7 µM (active)
same,Potency,[6],46.7 µM (active)
same,Potency,[7],23.4 µM (active)
same,Potency,[9],13.2 µM (active)
same,Potency,[8],37.1 µM (active)
C=CC(C)(C)O,Potency,[1],inactive
same,Potency,[2],inactive
same,Potency,[6],inactive
same,Potency,[7],inactive
same,Potency,[9],inactive
same,Potency,[8],inactive
CCCCCCCCCCCCCCCCC(C(=O)O)C(O)(CC(=O)O)C(=O)O (stereo not given),Potency,[1],inactive
same,Potency,[2],inactive
same,max activation,[3],-2.33%
same,Potency,[4],inactive
same,Potency,[5],inactive
same,Potency,[6],34.7 µM (active)
same,Potency,[7],inactive
same,Potency,[9],inactive
same,Potency,[8],inactive
same,Potency,[10],inactive
CC(=O)[C@]1(O)Cc2c(O)c3c(c(O)c2[C@@H](O[C@H]2C[C@H](N)[C@H](O)[C@H](C)O2)C1)C(=O)c1ccccc1C3=O,Potency,[1],11.9 µM (active)
same,Potency,[2],inactive
same,Potency,[4],inactive
same,Potency,[5],inactive
same,Potency,[10],inactive
O=C1CCCCCCCCCCCCCC1,Potency,[1],inactive
same,Potency,[2],inactive
same,Potency,[6],inactive
same,Potency,[7],inactive
same,Potency,[9],inactive
same,Potency,[8],inactive
Cc1c[nH]c(=O)[nH]c1=O,Potency,[1],inactive
same,Potency,[2],inactive
same,Potency,[6],inactive
same,Potency,[7],inactive
same,Potency,[9],inactive
C/C=C/C(=O)OCC(C)C,Potency,[1],inactive
same,Potency,[2],inactive
same,Potency,[6],inactive
same,Potency,[7],inactive
same,Potency,[9],inactive
same,Potency,[8],inactive
O=C1C=CC(=O)N1c1cccc(N2C(=O)C=CC2=O)c1,Potency,[1],61.1 µM (active)
same,Potency,[2],inactive
same,Potency,[6],71 µM (active)
same,Potency,[7],7.1 µM (active)
same,Potency,[9],6.33 µM (active)
same,Potency,[8],15.9 µM (active)
CN(C/C=C/c1ccccc1)Cc1cccc2ccccc12,Potency,[1],inactive
same,Potency,[2],inactive
same,max activation,[3],-2.12%
same,Potency,[4],inactive
same,Potency,[5],inactive
same,Potency,[6],0.977 µM (active)
same,Potency,[7],3.89 µM (active)
same,Potency,[10],2.39 µM (active)
Clc1cccc(Cl)n1,Potency,[1],inactive
same,Potency,[2],inactive
same,Potency,[6],inactive
same,Potency,[7],inactive
same,Potency,[9],inactive
same,Potency,[8],inactive
same,Potency,[10],inactive
CCCCCCCCCC[N+](C)(CCCCCCCCCC)CCC[Si](OC)(OC)OC,Potency,[1],61.1 µM (active)
same,Potency,[2],inactive
same,Potency,[6],3.17 µM (active)
same,Potency,[7],50.2 µM (active)
same,Potency,[9],35.6 µM (active)
same,Potency,[8],20 µM (active)
same,Potency,[10],2.45 µM (active)
CCCCNc1ccc(NCCCC)c2c1C(=O)c1ccccc1C2=O,"activity change, negative = cytotoxicity",[1],-16.6% [at 19 µM]
same,activation,[2],2.95% [at 19 µM]
same,"activity change, negative = inhibition",[6],0.95% [at 23.6 µM]
same,"activity change, negative = inhibition",[7],-5.26% [at 23.6 µM]
same,"activity change, negative = inhibition",[9],-1.25% [at 23.6 µM]
same,Potency,[8],3.79 µM (active)
same,"activity change, negative = inhibition",[10],-6.35% [at 15.8 µM]
C=COCCCC,Potency,[1],inactive
same,Potency,[2],inactive
same,Potency,[6],inactive
same,Potency,[7],inactive
same,Potency,[9],inactive
same,Potency,[8],inactive
same,Potency,[10],inactive
C/C(=N\[Si](C)(C)C)O[Si](C)(C)C,Potency,[1],inactive
same,Potency,[2],inactive
same,Potency,[6],inactive
same,Potency,[7],inactive
same,Potency,[9],inactive
same,Potency,[10],inactive
CC(=O)CC(N)=O,Potency,[1],inactive
same,Potency,[2],inactive
same,Potency,[6],inactive
same,Potency,[7],inactive
same,Potency,[9],inactive
same,Potency,[8],inactive
same,Potency,[10],inactive
N#CCCOCCC#N,Potency,[1],inactive
same,Potency,[2],inactive
same,Potency,[6],inactive
same,Potency,[7],inactive
same,Potency,[9],inactive
same,Potency,[8],inactive
same,Potency,[10],inactive
[Cl][Dy]([Cl])[Cl],Potency,[1],inactive
same,Potency,[2],inactive
same,Potency,[6],inactive
same,Potency,[7],inactive
same,Potency,[9],inactive
same,Potency,[8],inactive
same,Potency,[10],inactive
CCC(O)CO (stereo not given),Potency,[1],inactive
same,Potency,[2],inactive
same,Potency,[6],inactive
same,Potency,[7],inactive
same,Potency,[9],inactive
same,Potency,[8],inactive
same,Potency,[10],inactive
Cn1c(=O)[nH]c2ncn(C)c2c1=O,Potency,[1],inactive
same,Potency,[2],inactive
same,Potency,[6],inactive
same,Potency,[7],inactive
same,Potency,[9],inactive
same,Potency,[8],inactive
same,Potency,[10],inactive
Clc1ccc2c(Cl)ccnc2c1,Potency,[1],inactive
same,Potency,[2],inactive
same,Potency,[6],inactive
same,Potency,[7],inactive
same,Potency,[9],inactive
same,Potency,[10],inactive
CCNc1nc(NC(C)(C)C)nc(OC)n1,Potency,[1],inactive
same,Potency,[2],61.1 µM (active)
same,Potency,[6],inactive
same,Potency,[7],35.6 µM (active)
same,Potency,[9],inactive
same,Potency,[8],20 µM (active)
same,Potency,[10],inactive

# — PubChem BioAssay (Tox21)
